Screens: PubChem, National Center for Advancing Translational Sciences (NCATS)
KDM4E inh: qHTS Assay for Inhibitors of Human Jumonji Domain Containing 2E (JMJD2E); Lysine-specific demethylase 4E (Homo sapiens), B2RXH2; JMJD2E catalytic domain, FDH-coupled NADH fluorescence (FDH is formaldehyde dehydrogenase); Potency, µM (doses to about 57.1 µM), for the others: at the top dose activity change, negative = inhibition, usual class: inhibitors; 1.6% of 230,000 active; active = well fitted inhibition curve with a large enough effect, not every such curve was filed as active; inconclusive = small, poorly fitted or top-dose-only effect, or another doubt; inactive = no such curve, though single readings can be large or run the other way;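 note: 0% = wells with enzyme and -100% = buffer wells without enzyme; nearly all actives have a fitted effect of over 50% in size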
Target sequence (B2RXH2 1-337 limits assumed): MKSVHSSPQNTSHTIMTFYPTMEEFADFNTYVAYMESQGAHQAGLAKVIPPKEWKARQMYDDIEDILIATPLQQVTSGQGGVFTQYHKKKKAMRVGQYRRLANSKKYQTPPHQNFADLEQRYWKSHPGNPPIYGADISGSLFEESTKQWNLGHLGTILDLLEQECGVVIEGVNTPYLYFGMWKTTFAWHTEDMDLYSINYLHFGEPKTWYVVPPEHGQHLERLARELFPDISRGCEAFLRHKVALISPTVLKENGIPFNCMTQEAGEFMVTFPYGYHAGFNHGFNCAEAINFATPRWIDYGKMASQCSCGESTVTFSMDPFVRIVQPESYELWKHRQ
L3MBTL1 block: qHTS Assay for the Inhibitors of L3MBTL1 | 0.66% of 230,000 active | Lethal(3)malignant brain tumor-like protein 1 (Homo sapiens), Q9Y468 | AlphaScreen L3MBTL1–H3K9me1 peptide binding | AID 485360, 2010 | Potency, µM (titrated, usually from 57.1 µM), inactives show top-dose activity, negative = inhibition, hits mostly inhibitors; note: nearly all actives have a fitted effect of over 60% in size
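Displacement of a biotinylated histone H3(1-15) peptide monomethylated at Lys9 (75 nM) from L3MBTL1 (50 nM) was measured by AlphaScreen after a 30 min room-temperature compound incubation; cefsulodin titration served as intraplate control.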
RECQ1 inh: qHTS Assay for Inhibitors of RecQ-Like Dna Helicase 1 (RECQ1); ATP-dependent DNA helicase Q1 (Homo sapiens), P46063; RECQ1 DNA unwinding, red fluorescence kinetic read; Potency, µM (series often up to 57.3 µM), for the others: at the top dose activity, negative = inhibition, actives largely listed as inhibitors; 0.54% of 240,000 active;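 note: plate controls were vehicle for no effect and no enzyme for full effect; nearly all actives have a fitted effect of over 30% in size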
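50 nM RECQ1T1 preincubated 15 min with compound in Tris pH 8.0 buffer with MgCl2, DTT, Tween-20 and 2.5 ug/ml poly(dI-dC); started with 200 nM TAMRA/BHQ-2 forked duplex and 2 mM ATP. Unwinding read as fluorescence (525/598 nm), two reads 2 h apart.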
BLM helicase inh: qHTS Assay for Inhibitors of Bloom's syndrome helicase (BLM) | Potency, µM (doses to about 56.1 µM), without a hit: at the highest dose activity change, negative = inhibition, hits mostly inhibitors | recombinant BLM DNA unwinding, fluorescence dequenching | AID 2528, 2010 | 0.2% of 350,000 active | RecQ-like DNA helicase BLM (Homo sapiens), P54132;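 note: plate controls were vehicle for no effect and no enzyme for full effect; nearly all actives have a fitted effect of over 35% in size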
APE1 inh-1: qHTS Assay for Inhibitors of the Human Apurinic/apyrimidinic Endonuclease 1 (APE1) | DNA repair nuclease/redox regulator APEX1 (Homo sapiens), P27695 | recombinant APE1, TAMRA/BHQ-2 abasic DNA cleavage fluorescence | Potency, µM (series often up to 65.8 µM), without a hit: at the highest dose activity change, negative = inhibition, usual class: inhibitors | 0.35% of 350,000 active | AID 2517, 2012;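 note: plate controls were vehicle for no effect and reference inhibitor for full effect; nearly all actives have a fitted effect of over 55% in size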
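0.75 nM APE1 + cpd, 15 min RT; start w/ 50 nM TAMRA/BHQ-2 THF-abasic dsDNA; kinetic fluor 525/598 nm ×3 reads @60 s; Δ(read3−read1); normalized to DMSO and NSC13755 control wells.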
DNA dye displace: Counterscreen for APE1 Inhibitors: Fluorescent Dye Displacement Assay. shares compounds with APE1 inh-1. DNA fluorescent dye displacement counterscreen, fluorescence. Potency, µM (highest dose often 28.5 µM), inactives show at the top dose activity change, negative = inhibition, usual class: inhibitors. 7% of 480 active. AID 2564, 2010;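 note: loss of thiazole orange fluorescence as the dye is displaced from duplex DNA; 0% = ThO with dsDNA and no compound and -100% = ThO without dsDNA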
Endo IV inh: Counterscreen for APE1 Inhibitors: qHTS Assay for Inhibitors of Endonuclease IV. shares compounds with APE1 inh-1. E. coli Endo IV, fluorogenic AP-site DNA cleavage. Potency, µM (doses to about 27.1 µM), for inactives: at the highest dose activity change, negative = inhibition, most hits filed as inhibitors. 4% of 560 active. AID 2565, 2010;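 note: plate controls were uninhibited enzyme wells for no effect and no enzyme buffer wells for full effect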
APE1 inh-2: Confirmation qHTS Assay for Inhibitors of the Human Apurinic/apyrimidinic Endonuclease 1 (APE1); shares compounds with APE1 inh-1; purified APE1, fluorogenic abasic-site DNA cleavage; Potency, µM (top dose mostly 57.1 µM), for the others: top-dose activity change, negative = inhibition, most hits filed as inhibitors; 44% of 750 active; AID 2572, 2010; note: nearly all actives have a fitted effect of over 30% in size
APE1 FP inh: qHTS FP-Based Assay for Inhibitors of the Human Apurinic/apyrimidinic Endonuclease 1 (APE1); shares compounds with APE1 inh-1; APE1 binding to TAMRA-labelled double-stranded DNA, fluorescence polarization displacement; Potency, µM (top dose mostly 28.5 µM), for inactives: at the top dose activity, negative = inhibition, most hits filed as inhibitors; 7% of 480 active
* = called active by the depositor; i = inactive; ? = inconclusive; . = no result shown; ! = not confirmed by another sample; [ ] = another dose, or the depositor's remark. This excerpt belongs to a sample that is enriched for hits. Unless noted, calls come from the whole dose curve; as a rule, active = well fitted curve in the direction sought with a large enough effect; inconclusive = small, poorly fitted or top-dose-only effect, or another doubt; inactive = no such curve, though single readings can be large; an effect the other way counts as inactive or inconclusive. Unless noted, % is set by controls: 0 for no effect and ±100 for the full control effect; potency is the fitted concentration of half-maximal effect.

SMILES | KDM4E inh | L3MBTL1 block | RECQ1 inh | BLM helicase inh | APE1 inh-1 | DNA dye displace | Endo IV inh | APE1 inh-2 | APE1 FP inh
CC(=O)Nc1ccc(-c2cn3cc(C)ccc3n2)cc1 | ? | 3% | -3% | 1% | -7% | . | . | . | .
CN(C)C(=O)c1ccc(-c2ccc3ncnc(NCc4cccs4)c3c2)cc1 | . | . | -7% | -5% | 10µM* | ? | -77%[57.1 µM] | 7.9µM* | 22%[57.1 µM]
O=C(CSc1nc(NS(=O)(=O)c2ccccc2)cc(=O)[nH]1)Nc1ccc(F)cc1 | -24% | ? | ? | ? | ? | . | . | -8% | .
CN1C(=O)[C@H]2[C@@H](C3CC3)N3C(=O)CN(Cc4ccc(-c5ccccc5)cc4)C(=O)[C@@]3(C)[C@H]2C1=O | . | -6% | . | -2% | 23% | . | . | . | .
CC(=O)NC(C)c1nc2ccccc2n1Cc1ccccc1Cl (centres undefined) | . | . | . | -1% | . | . | . | . | .
O=C(O)C1C2C=CC(CC2)C1C(=O)O (centres undefined) | -2% | . | -6% | -10% | 13µM* | . | . | ? | .
O=C(NCc1ccncc1)c1cccc(Cn2cc(Br)cn2)c1 | -12% | 8% | -2% | -6% | -4% | . | . | . | .
COc1cc(/C=N/Nc2nc(Nc3ccccc3)nc(-n3nc(C)cc3C)n2)cc(OC)c1OC | 3% | -6% | -10% | -3% | 18% | . | . | . | .
COc1ccc(S(=O)(=O)Nc2nc3ccccc3nc2NCc2ccc3c(c2)OCO3)cc1 | -7% | 4% | -14% | -2% | -3% | . | . | . | .
COc1ccc(-c2coc3cc(O)ccc3c2=O)c(O)c1O | 11µM* | . | 4µM* | -23% | 3.2µM* | . | 37%[57.1 µM] | -87% | .
Cc1nc(N=Nc2ccc(S(=O)(=O)O)cc2S(=O)(=O)O)c(COP(=O)(O)O)c(C=O)c1O | ? | . | -3% | -4% | 32µM*! | . | -1%[57.1 µM] | -6% | .
Cc1cc(C(=O)Nc2nc(-c3ccccn3)cs2)ccc1[N+](=O)[O-] | ? | . | -9% | -4% | 0% | . | . | . | .
CC(C)[N+](C)(CCOC(=O)C1c2ccccc2Oc2ccccc21)C(C)C | -9% | 6% | ? | 10% | 8.9µM*! | . | -7%[57.1 µM] | -34% | .
COc1ccc(NC2=CC(c3ccc(F)cc3)N(c3ccc(OC)cc3)C2=O)cc1 (centres undefined) | ? | -5% | -21% | -1% | -7% | . | . | . | .
COc1ccc(C(CC(=O)N2CCN(c3ccccc3)CC2)c2c(OC)cc(OC)c3c(-c4ccccc4)cc(=O)oc23)cc1 (centres undefined) | ? | . | ? | 2% | ? | 52% | ? | 5.6µM* | 8%
CC(C)(C)NC(=O)c1cc(F)c(F)cc1Cl | 6% | . | i | -14% | 7.1µM* | -8% | 4% | ? | -6%
COc1ccccc1C1CN(c2ccccc2)N=C1c1cccs1 (centres undefined) | ? | . | -9% | -7% | 1% | . | . | ? | .
